Measurements taken from the supplement of paper PMC10849652.
About 7,900 targets were measured; listed, in parts, are those with a hit and a random draw of the rest. About 0.6% of all pairs of compound and target were hits. A number with no mark means an inactive call.

Key:
Assay in all cases: log2 fold change, soluble protein after heating vs DMSO (PISA); higher = thermal stabilisation; K562 cells, 10 uM, 30 min; active = over 0.2 and 3.5 SD of the protein, either way, in both replicates (recomputed)
[1] = compound: CC1=C(C=C(C=C1)NC(=O)C2=CC(=CC=C2)C(C)(C)C#N)NC3=CC4=C(C=C3)N=CN(C4=O)C
How it was run: (§1)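 Soluble protein was defined as the supernatant after 21,000xg for 90 min. It came from K562 cells at 2×10^6 cells/mL given 10 μM compound for 30 min, heated in aliquots for 3 min across 48°C-58°C, pooled, and extracted in PBS with 0.5% NP-40 at 4°C, and was quantified by TMTpro 16plex LC-MS/MS with equalised channel sums. Thermal stability against control samples, from duplicates, is reported as log2 fold change.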

[2] = compound: CC1=C(C=C(C=C1)NC(=O)C2=CC(=CC=C2)N(C)C)NC(=O)C3=CC=C(C=C3)O
How it was run: as §1

[3] = compound: CC1=CC=C(C=C1)SC2=C3C=C(SC3=CN=C2)C(=O)N
How it was run: as §1

[4] = compound: CC1=NC(=CC=C1)C2=C(N=C(N2)C(C)(C)C)C3=CC4=NC=CN=C4C=C3
How it was run: as §1

Nexturastat A = compound: CCCCN(Cc1ccc(C(=O)NO)cc1)C(=O)Nc1ccccc1 [Nexturastat A]
How it was run: as §1

vemurafenib = compound: CCCS(=O)(=O)Nc1ccc(F)c(C(=O)c2c[nH]c3ncc(-c4ccc(Cl)cc4)cc23)c1F [vemurafenib]
How it was run: as §1

[5] = compound: CCCS(=O)(=O)Nc1ccc(F)c(C(=O)c2c[nH]c3ncc(Cl)cc23)c1F
How it was run: as §1

[6] = compound: CCCc1cc(C)[nH]c(=O)c1CNC(=O)c1cc(-c2ccnc(N3CCN(C)CC3)c2)cc2c1cnn2C(C)C
How it was run: as §1

givinostat = compound: CCN(CC)Cc1ccc2cc(COC(=O)Nc3ccc(C(=O)NO)cc3)ccc2c1 [givinostat]
How it was run: as §1

barasertib = compound: CCN(CCCOc1ccc2c(Nc3cc(CC(=O)Nc4cccc(F)c4)[nH]n3)ncnc2c1)CCOP(=O)(O)O [barasertib]
How it was run: as §1

[7] = compound: CC[C@@H]1C(=O)N(C)c2cnc(Nc3ccc(C(=O)NC4CCN(C)CC4)cc3OC)nc2N1C1CCCC1
How it was run: as §1

volasertib = compound: CC[C@@H]1C(=O)N(C)c2cnc(Nc3ccc(C(=O)N[C@H]4CC[C@H](N5CCN(CC6CC6)CC5)CC4)cc3OC)nc2N1C(C)C [volasertib]
How it was run: as §1

[8] = compound: CC[C@H](C)N1C=C(C2=C(C=C(C=C21)C3=CN=C(C=C3)N4CCNCC4)C(=O)NCC5=C(C=C(NC5=O)C)C)C
How it was run: as §1

epoxomicin = compound: CC[C@H](C)[C@@H](C(=O)N[C@@H]([C@@H](C)O)C(=O)N[C@@H](CC(C)C)C(=O)[C@]1(CO1)C)NC(=O)[C@H]([C@@H](C)CC)N(C)C(=O)C [epoxomicin]
How it was run: as §1

[9] = compound: CCn1c(C(=O)N(C2CC2)C2CC2)cc2c3c(ncn3C)c(Nc3cc(C)n(C)n3)nc21
How it was run: as §1

[10] = compound: CCn1cc(-c2ccnc3[nH]c(-c4cccc(CN(C)C)c4)cc23)c(-c2ccc(NC(=O)N(C)C)cc2)n1
How it was run: as §1

[11] = compound: CN(C)CC(=O)Nc1ccc2[nH]c(=O)c3ccccc3c2c1
How it was run: as §1

rosiglitazone = compound: CN(CCOC1=CC=C(C=C1)C[C@H]2C(=O)NC(=O)S2)C3=CC=CC=N3 (racemic) [rosiglitazone]
How it was run: as §1

[12] = compound: CN1CCC(CNc2ccc3ncc(-c4cccc(OC(F)(F)F)c4)n3n2)CC1
How it was run: as §1

[13] = compound: CN1C2=C(C3=C1C(=O)N(N=C3)CC4=CC(=CC=C4)N)SC(=C2)S(=O)C
How it was run: as §1

Sequence of UniProt Q9ULV3 (Q9ULV3 whole entry, looked up): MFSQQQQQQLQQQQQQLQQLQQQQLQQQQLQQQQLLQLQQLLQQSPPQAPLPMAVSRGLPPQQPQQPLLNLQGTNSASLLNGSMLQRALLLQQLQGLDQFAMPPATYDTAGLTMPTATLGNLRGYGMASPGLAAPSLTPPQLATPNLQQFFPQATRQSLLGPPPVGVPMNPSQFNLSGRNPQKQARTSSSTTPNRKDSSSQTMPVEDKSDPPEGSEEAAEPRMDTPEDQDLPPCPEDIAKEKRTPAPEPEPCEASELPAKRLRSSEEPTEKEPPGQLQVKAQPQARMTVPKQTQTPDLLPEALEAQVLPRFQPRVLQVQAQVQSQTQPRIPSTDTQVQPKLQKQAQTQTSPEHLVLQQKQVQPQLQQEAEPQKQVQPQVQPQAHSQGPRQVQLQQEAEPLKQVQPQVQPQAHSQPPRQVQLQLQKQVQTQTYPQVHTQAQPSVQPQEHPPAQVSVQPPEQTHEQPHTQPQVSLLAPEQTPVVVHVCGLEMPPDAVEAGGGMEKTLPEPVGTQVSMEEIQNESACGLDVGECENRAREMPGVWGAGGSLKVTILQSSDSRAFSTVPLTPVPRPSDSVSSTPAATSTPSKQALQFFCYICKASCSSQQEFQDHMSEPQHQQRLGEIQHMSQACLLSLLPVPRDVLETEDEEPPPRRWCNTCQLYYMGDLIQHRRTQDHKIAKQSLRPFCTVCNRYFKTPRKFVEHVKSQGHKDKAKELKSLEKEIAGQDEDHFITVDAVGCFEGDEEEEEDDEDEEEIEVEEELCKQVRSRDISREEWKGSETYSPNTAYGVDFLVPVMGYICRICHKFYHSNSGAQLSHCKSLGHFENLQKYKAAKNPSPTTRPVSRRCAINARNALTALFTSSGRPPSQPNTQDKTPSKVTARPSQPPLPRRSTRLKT
Sequence of UniProt Q13901 (Q13901 whole entry, looked up): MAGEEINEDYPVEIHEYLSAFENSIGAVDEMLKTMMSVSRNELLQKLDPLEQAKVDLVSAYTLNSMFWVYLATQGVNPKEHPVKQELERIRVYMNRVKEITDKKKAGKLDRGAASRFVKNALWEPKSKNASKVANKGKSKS
Sequence of UniProt Q14004 (Q14004 whole entry, looked up): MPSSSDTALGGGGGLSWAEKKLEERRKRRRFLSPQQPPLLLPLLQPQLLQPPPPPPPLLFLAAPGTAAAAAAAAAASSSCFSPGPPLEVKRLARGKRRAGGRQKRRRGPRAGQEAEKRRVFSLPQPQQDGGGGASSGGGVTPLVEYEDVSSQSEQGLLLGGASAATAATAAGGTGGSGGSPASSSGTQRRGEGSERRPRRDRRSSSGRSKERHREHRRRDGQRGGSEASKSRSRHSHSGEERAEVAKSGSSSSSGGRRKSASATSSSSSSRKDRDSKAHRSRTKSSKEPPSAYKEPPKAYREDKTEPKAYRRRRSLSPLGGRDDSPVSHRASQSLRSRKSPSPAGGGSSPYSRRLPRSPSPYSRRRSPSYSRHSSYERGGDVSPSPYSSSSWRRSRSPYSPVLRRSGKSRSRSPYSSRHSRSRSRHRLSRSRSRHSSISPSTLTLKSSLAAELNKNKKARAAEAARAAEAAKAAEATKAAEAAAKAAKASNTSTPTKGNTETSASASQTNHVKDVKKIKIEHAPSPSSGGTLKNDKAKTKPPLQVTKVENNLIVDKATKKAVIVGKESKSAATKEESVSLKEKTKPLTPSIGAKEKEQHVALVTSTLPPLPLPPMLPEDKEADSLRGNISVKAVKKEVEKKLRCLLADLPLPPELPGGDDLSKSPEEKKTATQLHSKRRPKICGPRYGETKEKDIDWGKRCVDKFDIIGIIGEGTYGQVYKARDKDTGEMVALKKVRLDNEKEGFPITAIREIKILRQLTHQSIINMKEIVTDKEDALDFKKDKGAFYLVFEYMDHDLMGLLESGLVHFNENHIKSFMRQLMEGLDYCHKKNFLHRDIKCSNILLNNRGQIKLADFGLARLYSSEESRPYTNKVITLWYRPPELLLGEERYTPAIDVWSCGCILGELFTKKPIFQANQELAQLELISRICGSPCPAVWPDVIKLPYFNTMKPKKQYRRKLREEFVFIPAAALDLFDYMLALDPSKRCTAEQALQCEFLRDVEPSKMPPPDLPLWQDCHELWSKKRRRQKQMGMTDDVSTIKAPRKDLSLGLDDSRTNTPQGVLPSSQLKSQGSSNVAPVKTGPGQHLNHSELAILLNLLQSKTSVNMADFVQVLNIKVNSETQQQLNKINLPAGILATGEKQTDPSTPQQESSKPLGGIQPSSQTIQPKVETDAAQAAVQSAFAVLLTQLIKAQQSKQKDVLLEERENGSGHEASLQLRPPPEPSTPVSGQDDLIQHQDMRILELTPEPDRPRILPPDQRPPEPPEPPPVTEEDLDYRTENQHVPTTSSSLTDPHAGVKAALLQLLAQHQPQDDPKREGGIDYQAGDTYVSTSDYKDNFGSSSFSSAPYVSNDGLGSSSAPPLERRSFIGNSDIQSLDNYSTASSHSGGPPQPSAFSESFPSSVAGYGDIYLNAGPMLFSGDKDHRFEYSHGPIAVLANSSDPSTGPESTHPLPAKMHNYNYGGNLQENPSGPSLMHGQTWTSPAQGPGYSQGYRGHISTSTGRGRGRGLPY
Sequence of UniProt Q5T6V5 (Q5T6V5 whole entry, looked up): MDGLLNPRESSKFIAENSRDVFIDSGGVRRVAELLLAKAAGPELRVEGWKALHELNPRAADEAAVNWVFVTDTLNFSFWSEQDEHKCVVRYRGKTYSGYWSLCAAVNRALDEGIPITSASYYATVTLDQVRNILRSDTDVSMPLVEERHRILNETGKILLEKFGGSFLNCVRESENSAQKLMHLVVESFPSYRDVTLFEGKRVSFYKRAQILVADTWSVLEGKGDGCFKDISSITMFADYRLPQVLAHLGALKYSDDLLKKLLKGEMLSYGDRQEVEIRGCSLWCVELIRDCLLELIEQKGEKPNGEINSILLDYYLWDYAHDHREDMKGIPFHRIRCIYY
Sequence of UniProt P30305 (P30305 whole entry, looked up): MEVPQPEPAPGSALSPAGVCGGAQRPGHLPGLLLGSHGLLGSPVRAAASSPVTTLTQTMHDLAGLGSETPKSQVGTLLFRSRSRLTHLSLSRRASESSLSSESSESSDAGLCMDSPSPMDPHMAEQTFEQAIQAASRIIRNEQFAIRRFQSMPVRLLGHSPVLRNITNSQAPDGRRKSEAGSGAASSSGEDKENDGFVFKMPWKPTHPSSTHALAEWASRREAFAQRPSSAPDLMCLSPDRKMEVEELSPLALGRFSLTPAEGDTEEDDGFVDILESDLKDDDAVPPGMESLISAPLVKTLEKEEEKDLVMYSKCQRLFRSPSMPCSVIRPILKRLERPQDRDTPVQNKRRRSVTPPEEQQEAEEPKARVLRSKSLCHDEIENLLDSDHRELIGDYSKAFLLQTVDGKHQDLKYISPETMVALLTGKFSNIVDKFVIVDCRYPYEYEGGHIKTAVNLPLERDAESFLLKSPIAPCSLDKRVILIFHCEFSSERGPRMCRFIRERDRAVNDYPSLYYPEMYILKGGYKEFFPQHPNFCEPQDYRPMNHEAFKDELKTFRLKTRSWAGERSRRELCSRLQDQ
Sequence of UniProt O43405 (O43405 whole entry, looked up): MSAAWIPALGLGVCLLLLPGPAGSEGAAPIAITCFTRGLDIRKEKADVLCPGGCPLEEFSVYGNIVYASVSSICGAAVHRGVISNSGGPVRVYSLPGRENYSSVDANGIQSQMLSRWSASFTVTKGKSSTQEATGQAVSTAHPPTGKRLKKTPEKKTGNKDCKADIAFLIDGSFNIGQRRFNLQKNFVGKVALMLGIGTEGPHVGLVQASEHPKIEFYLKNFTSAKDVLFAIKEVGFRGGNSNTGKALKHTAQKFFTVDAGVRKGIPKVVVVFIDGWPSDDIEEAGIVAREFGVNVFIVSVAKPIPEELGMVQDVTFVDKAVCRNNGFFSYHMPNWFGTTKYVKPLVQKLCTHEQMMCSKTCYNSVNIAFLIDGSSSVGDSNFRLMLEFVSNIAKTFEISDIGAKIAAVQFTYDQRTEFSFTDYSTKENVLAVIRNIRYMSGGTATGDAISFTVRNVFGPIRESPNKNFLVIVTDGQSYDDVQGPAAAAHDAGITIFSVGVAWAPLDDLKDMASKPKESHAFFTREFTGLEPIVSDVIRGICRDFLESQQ
Sequence of UniProt P41208 (P41208 whole entry, looked up): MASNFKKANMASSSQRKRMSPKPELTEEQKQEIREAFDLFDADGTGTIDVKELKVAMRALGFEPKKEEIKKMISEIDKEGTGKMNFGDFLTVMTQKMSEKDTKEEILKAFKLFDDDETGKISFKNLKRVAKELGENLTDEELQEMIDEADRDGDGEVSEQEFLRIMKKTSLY
Sequence of UniProt Q8NHZ8 (Q8NHZ8 whole entry, looked up): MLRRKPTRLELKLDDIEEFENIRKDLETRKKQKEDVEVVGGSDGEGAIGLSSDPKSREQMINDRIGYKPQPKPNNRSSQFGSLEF

| Target | log2 fold change [1] | log2 fold change [2] | log2 fold change [3] | log2 fold change [4] | log2 fold change (Nexturastat A) | log2 fold change (vemurafenib) | log2 fold change [5] | log2 fold change [6] | log2 fold change (givinostat) | log2 fold change (barasertib) | log2 fold change [7] | log2 fold change (volasertib) | log2 fold change [8] | log2 fold change (epoxomicin) | log2 fold change [9] | log2 fold change [10] | log2 fold change [11] | log2 fold change (rosiglitazone) | log2 fold change [12] | log2 fold change [13] |
| --- | --- | --- | --- | --- | --- | --- | --- | --- | --- | --- | --- | --- | --- | --- | --- | --- | --- | --- | --- | --- |
| CDC25B isoform 4 (UniProt P30305) | 0.203 | -0.022 | -0.008 | -0.004 | -0.039 | 0.054 | -0.077 | -0.352 | 0.032 | -0.044 | -0.003 | -0.049 | -0.266 | 0.1 | -0.031 | -0.092 | -0.021 | -0.012 | -0.081 | – |
| CETN2 (UniProt P41208) | -0.015 | -0.016 | -0.146 | -0.071 | -0.188 | -0.008 | -0.335 (active) | -0.034 | -0.034 | -0.013 | 0.149 | 0.159 | -0.006 | -0.074 | 0.074 | 0.065 | -0.058 | -0.01 | 0.037 | -0.018 |
| CIZ1 (UniProt Q9ULV3) | -0.02 | -0.027 | -0.022 | 0.059 | 0.011 | -0.018 | -0.007 | -0.033 | 0.017 | 0.001 | 0.071 | -0.022 | 0.046 | 0.086 | -0.008 | 0.017 | -0.011 | -0.034 | -0.035 | 0.015 |
| COCH (UniProt O43405) | 0.072 | 0.053 | 0.059 | 0.005 | 0.046 | -0.067 | -0.05 | 0.076 | -0.049 | 0 | 0.117 | -0.08 | -0.065 | -0.153 | 0.054 | 0.075 | -0.127 | -0.056 | 0.076 | 0.007 |
| C9orf64 (UniProt Q5T6V5) | 0.014 | -0.014 | 0.029 | 0.001 | 0.029 | -0.032 | 0.079 | -0.036 | 0.064 | 0.08 | -0.066 | -0.309 | 0.103 | -0.004 | -0.094 | -0.149 | 0.075 | 0.119 | -0.396 (active) | -0.007 |
| CDK13 (UniProt Q14004) | 0.045 | 0.027 | -0.047 | 0.056 | -0.212 | -0.056 | -0.037 | -0.011 | -0.021 | -0.029 | 0.025 | 0.09 | 0.034 | -0.032 | 0.087 | 0.018 | 0.004 | -0.002 | -0.047 | 0.233 |
| CDC26 (UniProt Q8NHZ8) | -0.026 | 0.029 | -0.025 | 0.021 | 0.067 | 0.534 (active) | -0.048 | 0.056 | 0.056 | 0.007 | 0.06 | 0.037 | -0.068 | -0.031 | 0.085 | 0.003 | 0.158 | -0.008 | 0.131 | 0.107 |
| C1D (UniProt Q13901) | 0.058 | 0.002 | -0.015 | -0.045 | -0.053 | -0.046 | -0.175 | -0.019 | -0.002 | 0.104 | 0.088 | 0.076 | -0.034 | 0.02 | 0 | -0.021 | -0.127 | -0.008 | 0.096 | – |
